High-throughput results: PubChem BioAssay, several laboratories
The list is not random: actives were taken first. Their share in the collection is about 2.2%.
Ba/F3 V617F tox = lowers viability of Ba/F3 cells expressing EpoR and JAK2V617F; ATP luminescence; inhibition, % at 5.6 µM; 220,000 tested, 1.1% active; AID 1446;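 active = inhibition above the campaign mean plus 3 SD over all tested compounds, cut at about 24% in these data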;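 note: cytokine-independent growth of Ba/F3 cells driven by EpoR plus mutant JAK2; 0% = DMSO-treated cells and 100% = JAK inhibitor I control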
KLF5 inhibitor = kruppel-like factor 5 inhibition; DLD-1 KLF5 promoter-luciferase reporter, luminescence; inhibition, % at 5 µM; 290,000 tested, 0.23% active;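 active = inhibition above a per-plate limit of that plate's mean compound inhibition plus 3 SD, cut at about 60% in these data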;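 note: 0% = DMSO wells and 100% = LY294002 at 200 µM; higher means less KLF5 promoter-driven luciferase light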
IEC-6 tox-1 = IEC-6 cytotoxicity, counter-screen for KLF5 inhibitors; 290,000 tested, 0.78% active; AID 1825; luminescence viability; inhibition, % at 5 µM; in the data active = inhibition above about 22%;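 note: 0% = plate median of test compound wells and 100% = cytotoxic reference compound wells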
aSyn 5UTR inh = MLPCN primary screen, SNCA 5' untranslated region; AID 1813; 300,000 tested, 0.82% active; inhibition, % (tested at 7.5 µM); alpha-synuclein 5'UTR reporter, inhibitor activity; in the data active = inhibition above about 60%;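 note: H4 neuroglioblastoma cells stably carrying SNCA 5'UTR luciferase fusion; 0% = DMSO wells and 100% = positive control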
APP transl inh = APP translation inhibition; SH-SY5Y APP 5'UTR-luciferase reporter, luminescence; inhibition, % at 2 µM; 190,000 tested, 0.82% active; AID 1285;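 active = inhibition above a set limit, derived from the sample mean plus 3 SD, cut at about 45% in these data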
BaF3 tox = counter-screen for JAK2V617F inhibitors: parental Ba/F3 viability inhibitors; 220,000 tested, 1.1% active; inhibition, % at 5.6 µM; CellTiter-Glo ATP luminescence; AID 1486;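 active = inhibition above a per-campaign cutoff, the mean inhibition of all tested compounds plus 3 SD, cut at about 27% in these data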;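 note: 0% = DMSO wells and 100% = JAK Inhibitor I control wells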
KLF5 confirm = confirmation of KLF5 inhibitors. DLD-1 KLF5 promoter firefly luciferase reporter, luminescence. shares compounds with KLF5 inhibitor. 610 tested, 79% active. inhibition, % at 4 µM;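 active = inhibition above a set limit taken from the earlier primary screen, cut at about 63% in these data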;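 note: 0% = DMSO wells and 100% = LY294002 at 200 µM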
IEC-6 tox-2 = counter-screen for KLF5 inhibitors: cytotoxicity in rat IEC-6 cells. shares compounds with KLF5 inhibitor. inhibition, % at 4 µM. 610 tested, 56% active. IEC-6 rat intestinal cells, viability luminescence. AID 1905; in the data active = inhibition above about 23%;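 note: cells exposed to compounds for 48 hours before viability read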
* marks the source's active call; other numbers are inactive results; · = not tested or not shown.

SMILES	Ba/F3 V617F tox	KLF5 inhibitor	IEC-6 tox-1	aSyn 5UTR inh	APP transl inh	BaF3 tox	KLF5 confirm	IEC-6 tox-2
CC1(C)CC(=O)C(N=Nc2cc(Cl)c(Cl)c(Cl)c2)=C(O)C1	-4	-11	-8	-9	6	-1	·	·
Cn1cc(CN2CCN(Cc3ccccc3)CC2)c(-c2cccc(Cl)c2)n1	1	-19	-5	-19	-9	3	·	·
COc1cc2nc(SCc3ccc(F)cc3)n(Cc3cccs3)c(=N)c2cc1OC	-1	3	-3	2	12	9	·	·
COc1ccc(C)cc1NC(=O)c1nnn(Cc2cc(C)ccc2C)c1N	-2	-4	4	30	13	0	·	·
COc1cc(/C=N/NS(=O)(=O)c2ccc(C)cc2)ccc1OCc1ccc(C(=O)O)cc1	-1	78*	-4	84*	33	3	16	2
O=[N+]([O-])c1cc(CN2CCN(c3ccccc3)CC2)c(O)c2ncccc12	74*	76*	52*	82*	80*	76*	89*	77*
O=C(O)c1ccc(N/N=C/c2ccc3nccnc3c2)cc1	5	98*	3	94*	·	2	103*	2
Clc1ccc2c(c1)C(C1=NCCN1)c1ccccc1CS2 (stereo not given)	76*	80*	66*	79*	97*	70*	90*	46*
COc1ccc(C(=O)NNC(=O)c2ccccn2)cc1	12	77*	24*	79*	-125	11	-127	1
Fc1ccc(-c2csc3[n+]2CCS3)cc1	-1	-12	4	2	3	2	·	·
O=c1cnnc(N/N=C/c2ccccn2)[nH]1	41*	76*	8	75*	·	51*	72*	50*
Cc1ccc2nc(-c3ccccc3)cn2c1	15	84*	16	120*	-3	15	77*	23*
COc1cccc(/C=N/NC(=O)CSc2nnc(C)n2-c2ccccc2)c1O	0	24	3	38	-9	-3	·	·
CCc1nc2ccccc2c(C(=O)O)c1C	3	1	-4	-6	-9	1	·	·
CN1CCN(CCC(=O)Nc2cccc(Br)c2)CC1	0	5	-6	11	·	0	·	·
CC(=O)Nc1ccc(NC(=O)C(=O)c2cn(CC(=O)N3CCCC3)c3ccccc23)cc1	·	-23	0	-16	·	·	·	·
O=C(CCl)Nc1cc(SCC(O)CO)cc([N+](=O)[O-])c1 (stereo not given)	99*	84*	14	110*	-16	99*	112*	34*
COc1ccc(/C=N/NC(=O)CCn2c3ccccc3c3ccccc32)cc1O	78*	74*	10	19	87*	71*	79*	12
Cc1ccc2c(CN(C)Cc3cccc(F)c3)cc(=O)oc2c1	·	-103	14	-124	·	·	·	·
COc1ccc(CCC(N)=O)cc1OC	2	70*	2	10	1	9	-5	-10
COC(=O)c1nn(-c2ccc3c(c2)CCN3C(C)=O)cc1O	5	75*	2	91*	23	7	78*	9
CCN(CC)S(=O)(=O)c1ccc(N2CCOCC2)c(NC(=O)COc2ccc(C#N)cc2)c1	3	8	2	11	·	2	·	·
CCOC(=O)c1sc(NC(=O)c2cc3c(s2)CCC(C)C3)nc1C (stereo not given)	-1	86*	0	-101	-16	3	88*	9
O=C1C(=O)N(CCN2CCOCC2)C(c2cccnc2)/C1=C(/O)c1ccc(Cl)cc1 (stereo not given)	-3	-27	-1	7	-4	1	·	·
COc1ccc(/C=C2/CCc3ccccc3C2=O)cc1OC	0	-6	-2	-18	-101	6	·	·
S=C(Nc1ccc(Cl)cc1)Nc1cccc2cnccc12	12	4	8	-13	16	7	·	·
O=C(c1cc(-c2ccccc2Cl)on1)N1CCCC1	·	74*	3	24	·	·	65*	-8
C=CS(=O)(=O)c1ccc(Oc2ccc(S(=O)(=O)C=C)cc2)cc1	84*	77*	76*	-108	90*	68*	47	38*
